# Laboratory results: ChEMBL document CHEMBL3988442, “University of Dundee, Small-Polar-MMV Screening Library” (2021)
# Screen size: about 48,000 compounds; about 13,000 (27%) showed an effect of 50% or more. The list shows a part of the results.
# Tested on: Wolbachia pipientis
# Test: Anti-Wolbachia Cell-Based Screen
# Type: functional
# Set-up: scale not given: in the data most compounds retested in dose-response had high values
# Settings: 5 µM
row,SMILES,Percent Effect [%]
1,CC(C)c1nc(CNC(C(=O)N2CCOCC2)C(C)C)no1 (stereo not given),-8.871
2,COCCOc1ccccc1C(=O)N(C)Cc1ncc(C)c(OC)c1C,-3.129
3,CN1CCN(C(=O)c2ncn3c2CNS(=O)(=O)c2ccccc2-3)CC1,3.453
4,Cc1ccc2c(n1)N(CCn1cccn1)CCN(C(=O)CC1CC1)C2.O=C(O)C(F)(F)F,5.383
5,Cc1cnc(CN2CCOC(CN(C)c3cccnn3)C2)cn1 (stereo not given),10.01
6,CC(C)c1nc(CN(C)C(=O)c2ccccc2C2CCNC2)cs1 (stereo not given),31.56
7,O=C(c1cnccn1)N1C[C@@H]2CC[C@H](C1)N(C(=O)Cc1ccsc1)C2,0.9084
8,O=C1C=CC=N/C1=C(/O)NCCNS(=O)(=O)N1CCCCCC1,-2.703
9,CCn1c(CN(C)C(=O)c2ccc(O)nc2)nc2ccccc21,-29.68
10,COc1ccccc1CCNC(=O)N(C)C(C)CS(C)(=O)=O (stereo not given),-10.73
11,O=C(NCCN1CCOCC1)NCc1cccnc1-n1cccn1,-2.618
12,O=S(=O)(CCCN1CCCCC1Cn1cncn1)c1ccccc1 (stereo not given),108.5
13,CN(C)S(=O)(=O)N1C[C@H]2CCC[C@@]2(COc2cccnc2)C1.O=C(O)C(F)(F)F,5.762
14,Cc1cccc2c1nc1n2[C@@H](CNC(=O)C2CCOCC2)COC1,-17.69
15,N#Cc1ccccc1CN1C[C@@H]2CC[C@H](C1)N(CC1CCC1)C2=O,-9.781
16,COc1cc(Cl)cc(C(=O)N2CCC3(CCCNC3)C2)c1 (stereo not given),-2.555
17,CCn1nc2c(cc1=O)CN(CC(=O)Nc1cc(C)no1)CC2,-6.307
18,OC(CNCCn1cccn1)COc1ccc2ccccc2c1 (stereo not given),-4.73
19,COC1CN(C(=O)CC(C)C)CCC(=O)N(C)c2ccccc21 (stereo not given),94.68
20,Cc1cnn(CCNCc2ccccc2OCc2cccnc2)c1,-3.699
21,Cc1cnccc1N1CCCN(C(=O)CCCc2cn[nH]c2)CC1,11.82
22,CCn1cnc(NC(=O)N2CCC(c3ccc(Cl)cc3)C2)n1 (stereo not given),-2.672

row,SMILES,Percent Effect [%]
1,O=C(O)C(F)(F)F.O=C(O)C(F)(F)F.O=C1CC[C@H]2[C@H](CCN2c2ncc(F)cn2)N1c1cccnc1,-9.717
2,Cc1cc(C(=O)N2CCn3cnc(COCC4CC4)c3C2)no1,-11.47
3,Cc1nc(CN2C(=O)CC[C@@H]3[C@H]2CCN3C(=O)c2ccno2)cs1,0.107
4,O=C(Cc1cn2ccccc2n1)N1CCCC(n2ccnc2)C1 (stereo not given),115.6
5,CNC(=O)CN1CCC(NC2CSCCc3ccccc32)CC1 (stereo not given),0.2819
6,CN(CC(=O)Nc1ccncc1)CC1CCCN1c1cccnn1 (stereo not given),2.636
7,Cc1csc(CCCNC(=O)NC2CC(=O)N(C(C)(C)C)C2)n1 (stereo not given),79.6
8,COC(=O)C1CCN(C(=O)c2ccc(N(C)S(C)(=O)=O)c(C)c2)CC1,-6.417
9,CC(C)[C@H]1CN(c2ccncc2)C[C@@H]1NC(=O)C1(C#N)CCOCC1,98.03
10,CN(C)Cc1nn(C)c2c1CN(S(=O)(=O)c1ccccc1F)C2,3.844
11,CN(C)c1nc2c(c(=O)[nH]1)CCN(C(=O)c1ccc(=O)[nH]c1)C2,-0.009534
12,CCc1nc(CC)n(CC(=O)NCc2cccc(C)c2)n1,86.53
13,Cc1cnn(CC2CCCN2C(=O)c2cccc(-n3cnnn3)c2)c1 (stereo not given),-8.957
14,CC(C)Cc1ccc(C(=O)Cn2cnnc2[S+](C)[O-])cc1 (stereo not given),22.36
15,CC(C)CC(=O)N1CCCC1c1nccnc1Nc1ncccn1 (stereo not given),105.7
16,Cc1nc(O)cc(C2CCCN(C(=O)COCc3ccccc3)C2)n1 (stereo not given),12.86
17,CN(C(=O)CNCCn1cccn1)C1(C#N)CCCCC1,-7.323
18,COc1ccccc1C(C)CNC(=O)c1[nH]ncc1Br (stereo not given),42.12
19,CN(C)Cc1cccc(C(=O)N2CCCC(n3cncn3)C2)c1 (stereo not given),139.2
20,O=C(O)c1ccc(C2CCCN(C(=O)c3ccc[nH]3)C2)cc1 (stereo not given),96.47
21,CCCn1ncc(CN2CCCCC2CCCOC)c1C (stereo not given),-0.2831
22,Cc1nc(C2CCCN2C(=O)COCCOc2ccccc2)no1 (stereo not given),-5.15

row,SMILES,Percent Effect [%]
1,CN(CC(N)=O)CC(=O)N(C1=CCCCC1)C1CC1,-2.779
2,Cn1cc(CN2CC[C@@H]3[C@@H]2CCN3C(=O)c2cccc(F)c2)cn1.O=C(O)C(F)(F)F,-56.05
3,N#Cc1c(N2CCN(CC3CCOC3)CC2)nc2ccccn12 (stereo not given),-4.336
4,O=C(c1cccc(OC2CCCC2)c1)N1CCCC(n2cncn2)C1 (stereo not given),-3.661
5,N#Cc1ccc(N2CCC3(CC2)COCCN3Cc2cccnc2)cc1.O=C(O)C(F)(F)F,-19.62
6,CCNC(=O)[C@@H]1CCCN1C(=O)c1cccc(CCC(C)(C)O)c1,104.5
7,COc1cc2cc(C(=O)O)n(C)c2c(OC)c1OC,-1.189
8,Cc1nc2cc(O)nn2c(C)c1CCC(=O)N(C)Cc1ccccc1,86.37
9,Fc1ccc(OCCCNC2=NCCCN2)cc1.I,81.36
10,Nc1nccc(C2CCN(c3cnccn3)C2)n1 (stereo not given),100.6
11,CCc1nc(C)sc1CN1CC[C@@](O)(CCOC)[C@H](C)C1,97.23
12,O=C(c1ccnc(-n2ccnc2)c1)N1CCCC(n2ccnc2)C1 (stereo not given),100.2
13,CN(C(=O)c1ccncc1F)c1ccccc1S(C)(=O)=O,0.2118
14,Cc1nc(CN2CCN(C(=O)CCc3ccco3)CC2)cs1,84.98
15,O=C(O)C(F)(F)F.O=S(=O)(C1CC1)N1CCC2(CC1)CC(Oc1cccnc1)CO2 (stereo not given),3.761
16,CC(Cn1cccn1)NC(=O)N1CCC(NS(C)(=O)=O)CC1 (stereo not given),10.97
17,CN(Cc1ccc(Cl)s1)C(=O)Cn1nc(-c2ccc(F)cc2)oc1=O,-64
18,Cc1cccc(OC2CCN(c3ncc(C#N)cc3Cl)CC2)n1,-14.79
19,Cc1ccc(CN2CC(C(=O)NCC3CC3)C3(CCOCC3)C2)s1.O=C(O)C(F)(F)F (stereo not given),9.43
20,N#Cc1cc2c(=O)n(CC(O)C(F)(F)F)ccc2[nH]c1=O (stereo not given),-28.05
21,Cc1c(CNCC(C)Oc2cccnc2)c2ccccc2n1CC(N)=O (stereo not given),60.46
